Out of some 48,000 compounds screened, about 13,000 (27%) showed an effect of 50% or more. The list shows a part of the results.
test system: Wolbachia pipientis; assay: Anti-Wolbachia Cell-Based Screen; assay type: functional; set-up: scale not given: in the data most compounds retested in dose-response had high values; conditions: 5 µM

| Compound | Percent Effect [%] |
| --- | --- |
| Cc1nn(C)c(C)c1C1CCCN1C(=O)CCNc1ncccn1 (configuration not stated) | 2.112 |
| Cc1cnn(C2CCCN(C(=O)CCc3cnn(C)c3)C2)c1 (configuration not stated) | 94.12 |
| OCC(CO)Nc1ccc2c(Cl)ccc(Cl)c2n1 | 1.659 |
| Cc1ccccc1CCCN(Cc1ccccn1)S(C)(=O)=O | 19.14 |
| O=C(c1cccs1)N1CCC(n2nc(-c3ccco3)ccc2=O)CC1 | -4.214 |
| CCN(C)c1ncnc2c1CCN(C(=O)COC)CC2.O=C(O)C(F)(F)F | -4.529 |
| CC(=O)N(c1ccc(C)cc1)c1nc(CN2CCCCC2C)cs1 (configuration not stated) | 5.84 |
| O=C(COCC(F)(F)C(F)F)N1CCC(c2ncc[nH]2)CC1 | -1.399 |
| CCc1nc2ccccc2c(=O)n1CC1(O)CCN(CC(=O)OC)CC1 | 94.95 |
| O[C@H]1Cc2ccccc2[C@H]1Nc1ncccc1C(F)(F)F | -3.306 |
| O=S1(=O)CCC(c2nc(-c3cccc(Br)c3)no2)C1 (configuration not stated) | -8.148 |
| CN(C)CCCNC(=O)CNC(=O)N1CCc2c([nH]c3ccccc23)C1 | 22.94 |
| Cc1cccc(OC2CN(C(=O)c3cnn(C)c3)C2)c1 | -4.108 |
| O=c1c2sccc2nc2n1CCN(Cc1cccs1)CC2 | 5.975 |
| O=C(COc1ccc2c(c1)CCCC2=O)NCc1ccco1 | 5.581 |
| NC(=O)NC(=O)CCSc1ccccc1Cl | -10.1 |
| CCc1ncc(C(=O)NCCNc2ncnc3sccc23)s1 | -14.73 |
| O=C(c1ccn(-c2cccc(F)c2)n1)N1CCN(CC2CC2)CC1 | 1.903 |
| Cl.c1cc(CNCc2ccc3c(c2)CCO3)cc(N2CCOCC2)n1 | -6.468 |
| CCc1nc(C2CCCN(C(=O)CC3CCOCC3)C2)no1 (configuration not stated) | 122.8 |
| COc1c(CNCC(=O)N2CCN(C)CC2)c(C(C)C)nn1C | 95.67 |
| CCc1cc(CN(C)Cc2nc(-c3sccc3C)oc2C)on1 | -5.101 |
| CC(C)(CNC(=O)Nc1cccc(-c2nccs2)c1)C(N)=O | 2.635 |
| NC(=O)c1nc(-c2cccc(Cl)c2)oc1N | 102.5 |
| COCCc1noc(CN(C)c2nccc(C)n2)n1 | 10.01 |
| CCC(NC(=O)NC1CCN(S(C)(=O)=O)CC1)c1cccs1 (configuration not stated) | 5.409 |

| Compound | Percent Effect [%] |
| --- | --- |
| CN(C)CCN1CCc2ncc(CN(C)Cc3ccco3)n2CC1 | 24.09 |
| c1csc(-c2nc(CN3CCN(c4cnccn4)CC3)co2)c1 | -1.577 |
| Cc1cnc(N2CCn3c(CN4CCOCC4)nnc3C2)nc1.O=C(O)C(F)(F)F | -6.202 |
| O=C(c1ccc(N2CCCC2)nn1)N1CCCc2cc(F)c(F)cc21 | -2.029 |
| CCOCCN1CCN(CC(=O)N2CCC2)CC1CC (configuration not stated) | 109.6 |
| c1c(CN2CCCCC2)nc2n1CCN(CC1CC1)C2 | 5.412 |
| O[C@@H]1CN(c2nc3ccccc3s2)CC[C@H]1c1ccc2c(c1)OCO2 | 110.1 |
| O=C(O)CC(O)(CC(=O)O)C(=O)O.O[C@]1(c2ccccn2)CC[C@@H]2CN(Cc3cccc4ncccc34)C[C@@H]21 | -10.13 |
| CCNC(=O)NCc1cccc(N2CC=CC2)c1 | -0.5505 |
| Cn1c(C(F)(F)F)nn(CCNC(=O)Nc2ccccc2Cl)c1=O | -9.892 |
| CCOc1cc(CNC(=O)NCc2nc(C)c(C)s2)ccn1 | -14.7 |
| Cc1cc(CC(=O)N(CC2CN(C)CCO2)c2nccs2)no1 (configuration not stated) | -0.7073 |
| Cc1nc(O)c2nnn(C[C@H]3CCCN3C(=O)c3cccc(F)c3)c2n1 | -3.685 |
| Cc1ccc(N2CCC3(CC2)CC(OCC(C)C)C3)nn1.O=C(O)C(F)(F)F | -76.25 |
| O=C1CCc2ccccc2N1CCCn1cnnn1 | -8.538 |
| Cc1noc(C)c1CNC[C@@]1(COc2cccnc2)C[C@@H](O)[C@@H](O)C1.Cl.Cl | -8.065 |
| N#Cc1c(Cl)nsc1NCc1ccc(N2CCCC(C(N)=O)C2)cc1 (configuration not stated) | 6.894 |
| Cc1nc2sccn2c1CNc1cc(C(=O)O)ccc1F | -0.08043 |
| O=C(NCc1nncn1C1CC1)c1ccc(F)c(COCC2CC2)c1 | -29.13 |
| O=C1c2c(O)cc(O)cc2O[C@@H](c2ccc(O)cc2)[C@@H]1O | 0.6664 |
| CC(C)COC(C)C(=O)NCCNS(C)(=O)=O (configuration not stated) | 116.1 |
| Cc1cnn(C2CCCN(C(=O)c3ccn(C)c(=O)c3)C2)c1 (configuration not stated) | -5.065 |
| O=C1NCc2ccc(NC(=O)C3CCCN3c3nccs3)cc21 (configuration not stated) | -9.996 |
| Cn1ccc(CN2CCCC23CCN(Cc2ccccc2F)CC3)n1.O=C(O)C(F)(F)F.O=C(O)C(F)(F)F | 125.7 |
| c1ccc2nc(N3CCCC3)c(NCc3nnc4n3CCC4)nc2c1 | -27.33 |
| Cn1nc(C(=O)N(CC(F)(F)F)c2cccc(Cl)c2)ccc1=O | -17.45 |

| Compound | Percent Effect [%] |
| --- | --- |
| O=C(NCC1CCOC1)c1csc(-c2ccc(Cl)cc2)n1 (configuration not stated) | 107.7 |
| CC(C)(C)c1ncc(CNCC2CCCn3ccnc32)s1 (configuration not stated) | -12.55 |
| CCN(C(=O)CS(=O)(=O)Cc1cc(Cl)c2c(c1)OCCCO2)C1CC1 | 3.578 |
| CN(C)c1cnn(Cc2nc3ccccc3n2C)c(=O)c1 | 116.1 |
| O=C(c1csc(-c2ccco2)n1)N(CC1CCOC1)C1CC1 (configuration not stated) | -4.102 |
| CCc1nc(C)c(C(=O)NCCN2CCCC2)s1 | 119.2 |
| O=C(C1CC=CC1)N1C[C@@H]2[C@@H](C1)OCC(=O)N2Cc1cccnc1 | -8.253 |
| CC(C(=O)N1CCOCC1)n1nc(-c2cccs2)cc(N)c1=O (configuration not stated) | 87.73 |
| c1cncc(CN2CCC(NCCc3ccc4c(c3)OCO4)CC2)c1 | 3.399 |
| CCc1cnc2c(c1Nc1ccncc1)c(=O)n(C)c(=O)n2C | 1.173 |
| O=C(NCC1COCCO1)c1csc(Cc2ccccc2)n1 (configuration not stated) | -4.558 |
| CNC(=O)C1(CCCc2ccncc2)CCCCN1.Cl (configuration not stated) | 104.3 |
| CN(Cc1ccco1)[C@@H]1CN(C(=O)c2ccnnc2)[C@@H]2CCCO[C@H]12.O=C(O)C(F)(F)F | 0.1298 |
| COCC(=O)NCCc1ccc(I)s1 | -6.07 |
| CC(C)(C)c1ncc(C(=O)N2CCC(N3CCSCC3)CC2)c(O)n1 | -20.12 |
| COc1nc(C)c(C(=O)NCc2cc(N3CCOCC3)ncn2)s1 | -8.084 |
| CSCc1cccc(S(=O)(=O)N2CCSCC2)c1 | 9.116 |
| CS(=O)(=O)NCc1cccc(COC2CCCCC2)c1 | 112.9 |
| CCN1CC(C(=O)NCc2cccnc2-n2cccn2)CC1=O (configuration not stated) | 124.7 |
| O=C(O)C(F)(F)F.O=S(=O)(C1CC1)N1CCC2(CC1)CC(Oc1cccnc1)CO2 (configuration not stated) | 3.761 |
| CN(C)c1ccc(C(=O)N2CCCCC2CC(N)=O)c(F)c1 (configuration not stated) | -10.13 |
| O=C1CCC(C(=O)N2CCC(Cn3cc(C4CCCC4)nn3)CC2)=NN1 | -1.401 |
| CCN(CCn1cccn1)Cc1nc(-c2cccc(C)c2)oc1C | -6.378 |
| CC(CN1CCOCC1)NC1CCN(Cc2cccc(O)c2)CC1 (configuration not stated) | -2.88 |
| COCCOc1ncccc1C(=O)N(C)c1ccc(OC)nc1 | -5.142 |
| CC(=O)NCCn1ccc(-c2ccccn2)n1 | 104.5 |

| Compound | Percent Effect [%] |
| --- | --- |
| CCOCc1ccccc1NC(=O)NC1CCN(c2ccccc2)C1 (configuration not stated) | 9.486 |
| Cc1ccsc1C1CCCCCN1Cc1cn(C)nc1C (configuration not stated) | 87.45 |
| Cc1noc(C)c1CCCNC(=O)Nc1cccc([S+](C)[O-])c1 (configuration not stated) | -8.91 |
| COc1ccc(Oc2nccc3occc23)cc1CN1CCCC1 | 7.902 |
| O=C(Cc1ccsc1)N1CCOC(c2nc(-c3ncccn3)no2)C1 (configuration not stated) | 131.4 |
| CCCc1nn(C2CCCN(C(C)C)C2=O)c(=O)o1 (configuration not stated) | -1.45 |
| Cc1nnc(CN2CCCCC2c2nc(-c3ccccc3)no2)s1 (configuration not stated) | -13.6 |
| COCCn1cc(NC(=O)NC(C)c2ccc(Cl)s2)cn1 (configuration not stated) | 1.705 |
| CCc1ccc(CNc2cc(-c3ccoc3C)nn2CCO)o1 | -16.42 |
| O=C(CC1CC2(CCNCC2)c2ccccc21)NCC1CC1 (configuration not stated) | 105 |
| CC1CN(C(=O)NCCNc2cnccn2)CCO1 (configuration not stated) | 93.32 |
| Cc1nn(C)c2c(N(C)Cc3ccco3)nc(C3CC3)nc12 | 91.93 |
| CCOc1cc(C(=O)N2CCCC(c3noc(C(C)C)n3)C2)ccn1 (configuration not stated) | 127.2 |
| Cc1c(Cl)cccc1S(=O)(=O)NCC(O)c1cccn1C (configuration not stated) | 9.208 |
| Cc1n[nH]c(SCC(=O)NC(c2ccncc2)C(C)C)n1 (configuration not stated) | 1.831 |
| Cc1cnn(CC2CN(Cc3nnc(C4CC4)n3C)CCO2)c1 (configuration not stated) | 99.89 |
| CC(=O)N1CCO[C@@H]2CN(Cc3cccc(Cl)c3)C[C@@H]2C1.O=C(O)C(F)(F)F | 105.7 |
| COCC(=O)N1CCC2(C1)c1ccccc1S(=O)(=O)N2CCC(C)C (configuration not stated) | 110.5 |
| CO[C@@H]1CC[C@H]2[C@H]1OCCN2Cc1ccc(F)cc1.O=C(O)C(F)(F)F | 109.6 |
| CN(Cc1cnn(C)c1)C(=O)C1COc2ccccc2C1 (configuration not stated) | -7.691 |
| CSc1nccn1-c1cccc(C(=O)NCC2CC2)c1 | -0.4347 |
| Cc1noc(CNc2ccccc2CC(=O)N(C)C)n1 | -7.553 |
| O=C(NCC1CC1)Nc1cnc2cc(Cl)ccc2c1O | -14.95 |
| CCc1ccc(S(=O)(=O)N2CCCC3(CCCN3S(C)(=O)=O)C2)cc1 (configuration not stated) | 114.6 |

From ChEMBL document CHEMBL3988442, “University of Dundee, Small-Polar-MMV Screening Library” (2021)
